Our source for the z-score values is PubChem BioAssay.

Unmarked numbers belong to inactive results. Unless noted, the rule behind the calls is not given here.

The first experiment in a line: cell viability in Huh7 cells, primary screen, cytotoxicity control for HCV replication inhibitor project, CellTiter-Glo luminescence, basal, 48 h (AID 1143).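 Note: Huh7 hepatoma cells carrying a hepatitis C replication reporter with no stimulus; test concentration not given here.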 The settings on record: Huh7 HCV replicon, higher = more signal, called active from +8 up or from −8 down. A general note: ATP-based viability assays read luminescence as a measure of living cells.
For the molecule `COc1cc(CO)cc(I)c1O[C@H]1C=C(C(=O)NCCO)C[C@@H](N(Cc2ccc(F)cc2)C(=O)C2CCCO2)[C@@H]1O` (stereo not given in full), the z-score is -0.457.
On the same count and under the same terms, with `CCCC[C@@H]1C[C@H]1[C@@H](NC(=O)c1ccccc1)c1ccc(Cl)cc1` the figure was -2.6; with `CN(C)CCCNC(=O)[C@@H]1c2ccccc2C(=O)N(CC23CC4CC(CC(C4)C2)C3)[C@H]1c1ccc(CO)cc1`, -4.72.
Turning to `CC(=O)N1Cc2ccccc2C[C@]2(N=C(c3ccc(OCCCO)cc3)O[C@@H]2c2ccccc2)C1=O`, the z-score was -3.38.
The same measure, in the same setting: the figure for `C=CCOC(=O)[C@H]1[C@@H]2C(=O)O[C@@H](c3ccccc3)[C@@H](c3ccccc3)N2[C@@H](c2ccc(OCCOC(=O)[C@H]3C[C@H]4C(=O)N[C@@H](Cc5ccccc5)C(=O)N4[C@H]3c3ccc(O)cc3)cc2)[C@]12C(=O)Nc1ccc(I)cc12` is -0.918.
On the same count and under the same terms, the figure for `COC(=O)C1(Cc2ccccc2)C=C2C(=C(C(C)C)C(=O)C2C)CN1` (stereo not given) is -0.576; for `C=CC[C@]12N=C(c3ccc(OCCCO)cc3)O[C@H]1c1ccccc1N(C)C2=O` it is -4.59.
Same read-out and setting: the figure for `CC=CC(O)C1C=CC2C(=O)N(C)C(=O)C2N1N1CCCCC1` (stereo not given) is 0.173.
For `CCCNC(=O)[C@@]1(c2ccc([N+](=O)[O-])cc2)CC(=O)N(C2CCCCC2)[C@@H]1c1ccc(CO)cc1I`, the z-score is -4.24.
Regarding `O=C1C[C@@](C(=O)NCC(F)(F)F)(c2ccc([N+](=O)[O-])cc2)[C@@H](c2ccc(CO)cc2)N1C1CCCCC1`, the z-score was -1.97.
On to `CCOC(=O)C[C@H]1[C@H](OC(=O)c2ccccc2-c2ccccc2)[C@@H](NC(=O)CC(C)C)c2cc(OCCCO)ccc2N1C(=O)c1ccc2ccccc2n1`, for which the z-score was -0.431.
In the case of `COc1ccc(C(O)C2C=CC3C(=O)N(C)C(=O)C3N2N2CCCCC2)cc1` (stereo not given), the z-score is 0.758.
Still for that read-out and setting: with `CCCCC(CC)C(O)C1C=CC2C(=O)N(c3ccccc3)C(=O)C2N1Nc1ccc([N+](=O)[O-])cc1` (stereo not given) the figure was -0.728.
As for `C=C(C(=O)CC[C@H](OC(C)=O)c1cccc(OCCO)c1)C(C)C`, the z-score was -3.05.
On the same count and under the same terms, the figure for `C=C(/C(=C/C[C@@H](OC(=O)c1ccncc1)c1ccccc1OCCO)c1cc(C(=O)OC)ccc1OC)C(C)C` is -2.43; for `COc1ccc([Si](C)(C)[C@H]2[C@H](CCn3cc([C@H](O)c4ccccc4)nn3)O[C@@]3(C(=O)N(Cc4ccc(N5CCOC5=O)cc4)c4ccccc43)[C@@H]2C)cc1` it is -1.3; for `CC(C)OC(=O)CC(=O)CC(O)c1cccc(C#N)c1` (stereo not given) it is -2.13.
Same read-out and setting: the figure for `COc1cc(CO)cc(I)c1O[C@H]1C=C(C(=O)NCCO)C[C@@H](NCc2ccccc2F)[C@@H]1O` is -0.466; for `CC(C)CN1C(=O)[C@@]2(Cc3ccccc31)c1ccccc1C(=O)N(Cc1ccccc1C(F)(F)F)[C@H]2c1ccc(CO)cc1` it is -2.54.
Consider `CCOC(=O)[C@@H]1[C@@H]2C(=O)N(CC)C(=O)[C@@H]2C[C@@H]1Sc1ccccc1`, for which the z-score is 0.371.
Still for that read-out and setting: the figure for `C=CC[C@@H](OC(=O)Nc1ccc(OC)cc1)c1ccc(OCCO)cc1` is -2.05; for `O=C(NC1CC1)[C@@H]1c2ccccc2C(=O)N(Cc2ccccc2)[C@H]1c1ccc(CO)cc1` it is -0.878.
Take `CC[C@H]1C2=C3C(CC[C@H]4C(OCc5ccc(F)cc5C(F)(F)F)OC[C@](C)([C@@H]34)N(C(=O)OC(C)(C)C)C2)C2COC(=O)OCC21` (stereo not given in full): the z-score is -2.57.
The same measure, in the same setting: the figure for `COC(=O)[C@]1(CCS(=O)(=O)c2ccccc2)N=C(c2ccc(OCCCO)cc2)O[C@@H]1c1ccccc1CN=[N+]=[N-]` is -4.23; for `C=CCOC(=O)[C@@H]1[C@H]2C(=O)O[C@H](c3ccccc3)[C@H](c3ccccc3)N2[C@H](c2ccc(OCCOC(=O)[C@H]3C[C@H]4C(=O)N[C@@H](CCCCNC(C)=O)C(=O)N4[C@H]3c3cccc(OCCO)c3)cc2)[C@@]12C(=O)Nc1ccc(I)cc12` it is -0.495; for `O=C1OCCC=C[C@H]2OC34C=CCN(c5ccc(Cl)cc5)C(=O)[C@H]3N(CCCCCO)C(=O)[C@@H]4C12` (stereo not given in full) it is -0.091.
On the same count and under the same terms, with `COc1ccc(C(O)C2C=CC3C(=O)N(Cc4ccccc4)C(=O)C3N2n2cnnc2)c2ccccc12` (stereo not given) the figure was -3.64.

A further experiment in a line: P. aeruginosa biofilm formation inhibitors, primary screen, PAO1 strain, BacTiter-Glo luminescence, LB-PBS (AID 1144). The settings on record: 12 h, higher = more signal.
Consider `COCCOC(=O)N1C(=O)[C@@]2(c3cc(C#CC4(O)CCCCCC4)ccc31)[C@H](C(N)=O)[C@H]1C(=O)O[C@H](c3ccccc3)[C@H](c3ccccc3)N1[C@@H]2c1ccccc1OCCO`, for which the z-score is 0.533.
Turning to `C=CCN1C(=O)[C@@]2(O[C@@H](CCO)[C@H]([Si](C)(C)c3ccc(OC)cc3)[C@H]2C)c2cc(N3C(=O)c4ccccc4Oc4ccccc43)ccc21`, the z-score is -1.4.
Still for that read-out and setting: the figure for `C[C@]1(C(=O)NC2CC2)c2ccccc2C(=O)N(Cc2ccc(OC(F)(F)F)cc2)[C@H]1c1ccc(CO)cc1` is 0.244; for `CC(C)(C)OC(=O)CC[C@]1(C(=O)N2CCOCC2)N=C(c2ccc(OCCCO)cc2)O[C@H]1c1ccccc1` it is 0.838.
Same read-out and setting: the figure for `C=C[C@@H](C)[C@H](OC(=O)Nc1ccc(SC)cc1)c1ccc(OCCO)cc1` is -1.37; for `COC(=O)[C@@]1(Cc2ccc(OC)cc2)[C@H]2c3cc(C(=O)N4CCCC4)n(CCc4cc5ccccc5[nH]4)c3C[C@H]2CN1C(=O)c1ccccc1` it is 0.497; for `C=CCNC(=O)[C@@H]1[C@H]2C(=O)O[C@H](c3ccccc3)[C@H](c3ccccc3)N2[C@H](c2ccc(OCCO)cc2)[C@@]12C(=O)N(C(=O)OCCOC)c1ccc(C#CC3=CCCCC3)cc12` it is 0.576.
Turning to `CC(C)C(CO)N1C(=O)[C@]2(C)C3C(=O)OCCC/C=C\[C@H]3OC23C=CCN(c2ccc(Cl)cc2)C(=O)[C@@H]13` (stereo not given in full), the z-score was 1.25.
Same read-out and setting: with `C=CC[C@H](OC(=O)Nc1ccc(OC)cc1)c1ccc(O)c2ccccc12` the figure was -1.4; with `COc1cc(CO)cc(I)c1O[C@H]1C=C(C(=O)NCCO)C[C@@H](N(Cc2ccc(F)cc2)C(=O)C2CCCO2)[C@@H]1O` (stereo not given in full), -0.583.
For `CCCC[C@@H]1C[C@H]1[C@@H](NC(=O)c1ccccc1)c1ccc(Cl)cc1`, the z-score is 0.173.
On the same count and under the same terms, with `CN(C)CCCNC(=O)[C@@H]1c2ccccc2C(=O)N(CC23CC4CC(CC(C4)C2)C3)[C@H]1c1ccc(CO)cc1` the figure was -0.465.
Regarding `CC(=O)N1Cc2ccccc2C[C@]2(N=C(c3ccc(OCCCO)cc3)O[C@@H]2c2ccccc2)C1=O`, the z-score is -0.497.
Still for that read-out and setting: with `C=CCOC(=O)[C@H]1[C@@H]2C(=O)O[C@@H](c3ccccc3)[C@@H](c3ccccc3)N2[C@@H](c2ccc(OCCOC(=O)[C@H]3C[C@H]4C(=O)N[C@@H](Cc5ccccc5)C(=O)N4[C@H]3c3ccc(O)cc3)cc2)[C@]12C(=O)Nc1ccc(I)cc12` the figure was -0.707.
Still for that read-out and setting: with `COC(=O)C1(Cc2ccccc2)C=C2C(=C(C(C)C)C(=O)C2C)CN1` (stereo not given) the figure was 0.429; with `C=CC[C@]12N=C(c3ccc(OCCCO)cc3)O[C@H]1c1ccccc1N(C)C2=O`, -1.2; with `CC=CC(O)C1C=CC2C(=O)N(C)C(=O)C2N1N1CCCCC1` (stereo not given), -0.0466.
Same read-out and setting: the figure for `CCCNC(=O)[C@@]1(c2ccc([N+](=O)[O-])cc2)CC(=O)N(C2CCCCC2)[C@@H]1c1ccc(CO)cc1I` is -0.326; for `O=C1C[C@@](C(=O)NCC(F)(F)F)(c2ccc([N+](=O)[O-])cc2)[C@@H](c2ccc(CO)cc2)N1C1CCCCC1` it is 0.0325; for `CCOC(=O)C[C@H]1[C@H](OC(=O)c2ccccc2-c2ccccc2)[C@@H](NC(=O)CC(C)C)c2cc(OCCCO)ccc2N1C(=O)c1ccc2ccccc2n1` it is 1.51.
For the molecule `COc1ccc(C(O)C2C=CC3C(=O)N(C)C(=O)C3N2N2CCCCC2)cc1` (stereo not given), the z-score was -0.3.
On the same count and under the same terms, the figure for `CCCCC(CC)C(O)C1C=CC2C(=O)N(c3ccccc3)C(=O)C2N1Nc1ccc([N+](=O)[O-])cc1` (stereo not given) is 0.00163; for `C=C(C(=O)CC[C@H](OC(C)=O)c1cccc(OCCO)c1)C(C)C` it is -0.0576.
On the same count and under the same terms, with `C=C(/C(=C/C[C@@H](OC(=O)c1ccncc1)c1ccccc1OCCO)c1cc(C(=O)OC)ccc1OC)C(C)C` the figure was 0.128; with `COc1ccc([Si](C)(C)[C@H]2[C@H](CCn3cc([C@H](O)c4ccccc4)nn3)O[C@@]3(C(=O)N(Cc4ccc(N5CCOC5=O)cc4)c4ccccc43)[C@@H]2C)cc1`, -0.434.
Same read-out and setting: the figure for `CC(C)OC(=O)CC(=O)CC(O)c1cccc(C#N)c1` (stereo not given) is -0.461; for `COc1cc(CO)cc(I)c1O[C@H]1C=C(C(=O)NCCO)C[C@@H](NCc2ccccc2F)[C@@H]1O` it is -0.251.
Take `CC(C)CN1C(=O)[C@@]2(Cc3ccccc31)c1ccccc1C(=O)N(Cc1ccccc1C(F)(F)F)[C@H]2c1ccc(CO)cc1`: the z-score is -1.53.
Still for that read-out and setting: with `CCOC(=O)[C@@H]1[C@@H]2C(=O)N(CC)C(=O)[C@@H]2C[C@@H]1Sc1ccccc1` the figure was -0.868; with `C=CC[C@@H](OC(=O)Nc1ccc(OC)cc1)c1ccc(OCCO)cc1`, -0.542.
Take `O=C(NC1CC1)[C@@H]1c2ccccc2C(=O)N(Cc2ccccc2)[C@H]1c1ccc(CO)cc1`: the z-score is -0.55.
Take `CC[C@H]1C2=C3C(CC[C@H]4C(OCc5ccc(F)cc5C(F)(F)F)OC[C@](C)([C@@H]34)N(C(=O)OC(C)(C)C)C2)C2COC(=O)OCC21` (stereo not given in full): the z-score is 0.265.
In the case of `COC(=O)[C@]1(CCS(=O)(=O)c2ccccc2)N=C(c2ccc(OCCCO)cc2)O[C@@H]1c1ccccc1CN=[N+]=[N-]`, the z-score is -0.32.
